Hits are enriched below; roughly 2.7% of the tested compounds scored in any of these assays.
IP6K1 inhibitor – inhibitors of human IP6K1 | AID 1645851 | activity change, % (series mostly up to about 58 µM) | IP6K1 kinase, ADP-Glo luminescence, 2 h; hits give low values | hit rate 0.81% among 140,000; in the data active = activity change below about -25%
Target sequence (Q92551 whole entry, looked up): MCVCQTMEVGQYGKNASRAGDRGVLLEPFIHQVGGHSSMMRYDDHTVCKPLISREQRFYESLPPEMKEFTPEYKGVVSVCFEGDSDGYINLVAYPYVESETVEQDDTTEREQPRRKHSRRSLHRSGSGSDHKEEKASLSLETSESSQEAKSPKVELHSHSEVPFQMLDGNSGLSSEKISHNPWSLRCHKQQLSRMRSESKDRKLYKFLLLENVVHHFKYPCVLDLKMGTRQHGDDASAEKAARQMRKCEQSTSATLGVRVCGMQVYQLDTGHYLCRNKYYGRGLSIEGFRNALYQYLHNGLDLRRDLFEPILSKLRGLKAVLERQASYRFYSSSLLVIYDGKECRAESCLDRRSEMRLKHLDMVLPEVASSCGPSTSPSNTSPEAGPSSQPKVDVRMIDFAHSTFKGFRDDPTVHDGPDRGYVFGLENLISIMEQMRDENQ
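ADP-Glo luminescence measures ADP made by human IP6K1 during a 2 h RT reaction with ATP/IP6 (mix at 1.3 mM/130 uM); top library doses 57.5 and 19.1 uM final.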
KDM5B inh – blocks human KDM5B histone demethylase activity; Q9UGL1; KDM5B demethylase, FDH-coupled NADH fluorescence (FDH is formaldehyde dehydrogenase); Potency, µM (series often up to 57.7 µM), usual class: inhibitors; hit rate 2.6% among 220,000; AID 1347165; active = well fitted inhibition curve with a large enough effect; inconclusive = small, poorly fitted or top-dose-only effect; inactive = no such curve, though single readings can be large or run the other way; also: nearly all actives have a fitted effect of over 70% in size
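KDM5BΔAP (200 nM final) in 50 mM HEPES pH 7.5, 0.01% Tween-20 was preincubated 10 min at RT with compound over a concentration range. Substrate mix (H3K4me3 12.5 µM, α-KG 25 µM, Fe²⁺, ascorbate, NAD⁺, FDH) was added, and NADH fluorescence change over 30 min gave dose-response curves.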
A number is an active result; i = inactive; ? = inconclusive; nt = no result shown.

SMILES	IP6K1 inhibitor	KDM5B inh
CN1CCN(C(=O)Cc2ccccc2)CC1	nt	i
Cc1ccc2c(n1)N(C)[C@H](CO)CCN(CC(C)C)C2	i	15.8µM
COc1ccc(OC)c(-c2cnc3[nH]cc(CC(=O)N4CCN(C)CC4)c3c2)c1	i	i
CN1CCN(C(=O)Cc2cccn2-c2ccc(F)cc2)CC1	i	i
O=C(C1CCCCC1)N1C[C@@H]2C[C@H](C1)c1c(/C=C/c3ccc(Cl)cc3)ccc(=O)n1C2	i	25.1µM
O=C(Cc1c[nH]c2ccccc12)N1CCN(C(c2ccccc2)c2ccccc2)CC1	nt	i
COc1ccc(N2CC3CCC(C2)N3CC(F)(F)F)cn1	i	56.2µM
CCN1C[C@]2(COC)[C@H](O)C[C@H](OC)[C@]34[C@@H]5C[C@]6(O)[C@H](OC(=O)c7ccccc7)[C@@H]5[C@@](O)([C@H]([C@H](OC)[C@H]23)[C@@H]14)[C@@H](O)[C@@H]6OC	i	nt
Cc1nc(-c2ccccc2Br)cc([C@H]2CN3CC[C@H]2C[C@@H]3CNC(=O)Nc2cccc(C#N)c2)n1	i	?
CN1Cc2ccccc2NC(=O)C12CCNC2 (configuration not stated)	i	i
O=c1c(C2CCCCC2)ccc2n1C[C@H]1C[C@@H]2CN(S(=O)(=O)c2ccccc2)C1	i	31.6µM
CC(C)(C)CC(=O)N1C[C@@H]2C[C@H](C1)c1ccc(NC(=O)Nc3cccc(F)c3)c(=O)n1C2	i	28.2µM
CNc1ccc(OC2CCNCC2)nc1	i	28.2µM
N#Cc1ccccc1S(=O)(=O)N1C[C@@H]2C[C@H](C1)c1c(-c3ccccc3F)ccc(=O)n1C2	i	i
CCCS(=O)(=O)Nc1ccc(=O)n2c1[C@@H]1C[C@@H](CN(C(=O)Nc3ccc(OC)cc3)C1)C2	i	28.2µM
CN(C)Cc1ccccc1-c1ccc2n(c1=O)C[C@H]1C[C@@H]2CN(C(=O)C2CCCCC2)C1	i	35.5µM
Cc1cnc(CCN)n1CC1CC1	i	7.94µM
COc1ccccc1NC(=O)N1C[C@@H]2C[C@H](C1)c1c(C3CCCCC3)ccc(=O)n1C2	i	i
Cn1nc(-c2ccc3ccccc3c2)cc1[C@H]1CN2CC[C@H]1C[C@@H]2CNC(=O)Nc1cccc(C#N)c1	i	i
Cc1noc(C)c1-c1cnc2[nH]cc(CC(=O)N3CCN(C)CC3)c2c1	i	28.2µM
CN(Cc1ccccc1)Cc1cn(C[C@H]2C[C@@H]3CCN2C[C@@H]3C(=O)Nc2ccccc2)nn1	i	i
COc1ccccc1-c1cc([C@H]2CN3CC[C@H]2C[C@@H]3COC(=O)NC2CCCCC2)nc(C)n1	i	28.2µM
C=C1C(=O)CC2OC2(C)CC2OC(=O)C(=C)C2C(O)C1OC(=O)/C(C)=C\C (configuration not stated)	i	nt
COc1ccc(CNC[C@H]2C[C@@H]3CCN2C[C@@H]3c2cc(-c3ccc(F)cc3)nn2C)cc1	i	i
NCCc1noc(C2CC2)n1	i	i
SMILES	IP6K1 inhibitor	KDM5B inh
CCCS(=O)(=O)Nc1ccc(=O)n2c1[C@@H]1C[C@@H](CN(S(=O)(=O)c3ccccc3)C1)C2	i	i
COc1ccc(CCC(=O)N2[C@H]3CC[C@@H]2c2cnc(-c4ccc(F)cc4)nc2C3)cc1	i	i
COc1ccccc1NC(=O)Nc1ccc2n(c1=O)C[C@H]1C[C@@H]2CN(C2CCOCC2)C1	i	15.8µM
CN1CCN(C(=O)Cc2c[nH]c3ncc(-c4cccc(F)c4)cc23)CC1	i	28.2µM
N#Cc1ccccc1S(=O)(=O)N1C[C@@H]2C[C@H](C1)c1ccc(-c3ccc(Cl)cc3)c(=O)n1C2	i	35.5µM
CC(C)CCN1CCC2(CC1)C(=O)Nc1ccccc12	i	i
CC[C@H]1CN2CC[C@H]1C[C@@H]2COC(=O)Nc1cccc2ccccc12	i	31.6µM
O=C1Nc2ccccc2CC12CN(Cc1ccccn1)C2	i	i
CCN1CCCCC12Cc1ccccc1CN(C(=O)Cc1ccccc1)C2 (configuration not stated)	i	i
Cc1cc(-c2cc3c(cn2)CN(CC(C)C)CCN3)ccn1	i	?
CC[C@H]1CN2CC[C@H]1C[C@@H]2CNC(=O)c1ccc2ccccc2c1	i	i
CN1CC[C@H]2CN(c3cc(NCCO)ncn3)C[C@@]2(C(=O)O)C1	i	i
CN(C)CC(=O)Nc1ccc2n(c1=O)C[C@H]1C[C@@H]2CN(S(=O)(=O)c2ccccc2)C1	i	?
COc1cc2c(cc1CCc1ccccc1)N(C(=O)c1c[nH]c3ccccc13)CC21CCN(C(C)=O)CC1	i	?
Cc1cccn2c(CC(=O)N3CCN(C)[C@@H]4CS(=O)(=O)C[C@@H]43)cnc12	i	28.2µM
O=C1Nc2ccccc2CC12CCN(Cc1ccccn1)C2 (configuration not stated)	i	31.6µM
COc1ccc(NC(=O)N2C[C@@H]3C[C@H](C2)c2c(NC(=O)CSC)ccc(=O)n2C3)cc1	i	i
CCCS(=O)(=O)Nc1ccc(=O)n2c1[C@@H]1C[C@@H](CN(S(=O)(=O)c3ccc(OC)cc3)C1)C2	i	22.4µM
COc1cc2c(cc1OCc1ccccc1)NC(=O)C21CCN(c2ccnc(C)n2)CC1	i	i
CCOC(=O)[C@H]1CN(C(=O)c2cc3ccccc3oc2=O)[C@]2(C)C(=O)N(CCO)c3ccccc3[C@H]12	i	nt
CC[C@H]1CN2CC[C@H]1C[C@@H]2COC(=O)Nc1ccc(C(C)(C)C)cc1	i	28.2µM
CCN1Cc2ccccc2NC(=O)C12CCNC2 (configuration not stated)	i	56.2µM
CN(C)Cc1ccccc1-c1ccc2n(c1=O)C[C@H]1C[C@@H]2CN(C(=O)c2cccs2)C1	i	?
COc1ccccc1-c1cc([C@H]2CN3CC[C@H]2C[C@@H]3COC(=O)Nc2ccc(C(C)(C)C)cc2)n(C)n1	i	?
COCCN1CCN(C(=O)C2C(C)(C)C2(C)C)[C@H]2CS(=O)(=O)C[C@H]21	i	i
SMILES	IP6K1 inhibitor	KDM5B inh
CN1CCN(C(=O)Cc2c[nH]c3ncc(-c4cccc(Cl)c4)cc23)CC1	i	35.5µM
COc1ccc(C23CCC(=O)C=C2N(C)CC3)cc1OC (configuration not stated)	i	nt
Cc1ccccc1-c1cnc2[nH]cc(CC(=O)N3CCN(C)CC3)c2c1	i	31.6µM
CNc1nc(N2C[C@H]3CN(CCOC)C[C@@]3(C(=O)O)C2)ncc1F	i	15.8µM
CC(C(N)=O)N1CCC2(CC1)C(=O)N(C)c1ccccc12 (configuration not stated)	i	i
O=C(NC1CCCCC1)N1C[C@@H]2C[C@H](C1)c1c(/C=C/c3ccc(Cl)cc3)ccc(=O)n1C2	i	i
CN(C[C@H]1CN2CC[C@H]1C[C@@H]2CNC(=S)NCc1ccco1)c1ccccc1	i	?
COc1ccc([N+](=O)[O-])c(N2CC3CCC(C2)N3CC(F)(F)F)n1	i	i
COc1ccc(-c2cc([C@H]3CN4CC[C@H]3C[C@@H]4CNC(=O)C(C)(C)C)nc(C)n2)cc1OC	i	31.6µM
COc1ccccc1-c1cc([C@H]2CN3CC[C@H]2C[C@@H]3COC(=O)NC(C)C)nc(C)n1	i	39.8µM
COc1cccc(S(=O)(=O)N2[C@H]3CC[C@@H]2c2cnc(C)nc2C3)c1	i	i
CC(C)(C)CC(=O)N1C[C@@H]2C[C@H](C1)c1ccc(NC(=O)c3ccco3)c(=O)n1C2	i	?
O=C(NC1CCCCC1)OC[C@H]1C[C@@H]2CCN1C[C@@H]2c1cc(C2CCCC2)nc(-c2ccncc2)n1	i	?
